Laboratory results as given in PubChem BioAssay AID624416 (The Scripps Research Institute Molecular Screening Center, 2012).
Out of some 360,000 compounds screened, about 1,500 (0.42%) were called active. The full list was thinned out, with actives kept by preference. A number with no mark means an inactive call. Cut-off read from the data, not from the text of the source: active = inhibition above about 8.5%; inactive = the rest.

system: HIV-1 gp120 / PG9 antibody interaction; assay: small molecules engaging PG9 antibody – biochemical, TR-FRET, primary screen (AID 624416); details: TR-FRET gp120-PG9 antibody binding; at 6.7 µM; active compounds read high

Compound | inhibition
CC1CCN(S(=O)(=O)c2ccc3[nH]c(=O)ccc3c2)CC1 | 0.02%
O=S1(=O)c2c(cccc2N2CCCC2)O[C@H](COCc2ccccc2)CN1C1CC1 | -1.25%
COC(=O)C1=C(C)N(Cc2ccccc2C(F)(F)F)C(=NCc2ccc(OC)cc2)NC1c1cccc(C(F)(F)F)c1 (stereo unspecified) | 24.9% (active)
COCCCN1C(=O)C(=O)/C(=C(/O)c2ccc3c(c2)CC(C)O3)C1c1cccnc1 (stereo unspecified) | 3.22%
COc1cccc(-c2cc(CNC(=O)[C@@H](Cc3ccccc3)NC(=O)[C@H]3O[C@@H](n4cnc(C(N)=O)n4)[C@H](O)[C@@H]3O)no2)c1 | -2.73%
Fc1cc(F)c2nc(Nc3nc4c(F)cccc4s3)sc2c1 | 12.7% (active)
Nc1nc2c(ncn2[C@@H]2O[C@H](C(=O)N[C@@H](Cc3ccccc3)C(=O)NCc3ccccc3)[C@@H](O)[C@H]2O)c(=O)[nH]1 | 0.08%
Cc1cc(C)cc(NC(=O)C2CCCN(S(=O)(=O)c3ccc4[nH]c(=O)ccc4c3)C2)c1 (stereo unspecified) | 11.4% (active)
CC[C@H](NC(=O)[C@H](Cc1ccccc1)NC(=O)[C@H]1O[C@@H](n2cnc3c(=O)[nH]c(N)nc32)[C@H](O)[C@@H]1O)c1ccccc1 | 1.17%
O=C1[C@@H](c2ccccc2)[C@@H](c2ccccc2)N1c1ccccc1 | -1.27%
Cc1nc(NC(=O)CCC(=O)O)sc1C(=O)N(C)C | 0.5%
O=C(O)CCCCCNc1ncnc2ccc(Br)cc12 | 18.3% (active)
Cc1ccc(-n2ncc3c2ncn2nc(-c4ccco4)nc32)c(C)c1 | 1.54%
Cc1nnc(OCC(=O)NCCC2=CCCCC2)c2ccccc12 | -0.11%
COC(=O)C1=C(C)N(Cc2ccccc2C(F)(F)F)C(=NCC2CC2)NC1c1cccc(Cl)c1 (stereo unspecified) | -1.5%
COC(=O)C1=C(C)N(Cc2cccc(C(F)(F)F)c2)C(=NCc2ccccc2)NC1c1ccccc1C(F)(F)F (stereo unspecified) | 0.63%
O=C(Oc1ccccc1)Oc1ccc2c(c1)oc(=O)c1ccccc12 | 28.2% (active)
Nc1ccc(-c2nnc(-c3ccc(-c4ccccc4)cc3)o2)cc1 | 9.48% (active)
COc1ccc(NC(=O)CSc2nnc(Cc3ccccc3)c(=O)n2N)cc1 | -0.48%
CCN(CC)S(=O)(=O)c1ccc2[nH]cc(C(=O)NCCc3ccccc3)c(=O)c2c1 | -0.32%
CCCCCCNC(=O)CSc1nccn1Cc1ccccc1 | 0.53%

Compound | inhibition
COC(=O)C1=C(C(=O)OC)C2C=C(C(C)C)C1C(=O)C2(C)O (stereo unspecified) | -0.26%
COc1cc(N)c(Cl)cc1C(=O)OCC(=O)c1ccc2c(c1)NC(=O)CO2 | -0.01%
O=C(NCc1ccccc1)[C@H]1CCCN1C(=O)[C@H]1CCCN1C(=O)c1cc(F)cc(F)c1 | -2.57%
COCc1cc(C)nc(SCC(=O)Nc2cccc(C)c2)c1C#N | -0.32%
Cc1cc(C(F)(F)F)nc(SCC(=O)Nc2nccs2)n1 | 0.14%
CN1CCCCC(NC(=O)C(C)(C)C)C1=O (stereo unspecified) | -1.72%
O=S1(=O)c2ccc(Br)cc2-n2nncc2CN1Cc1cccc(Cl)c1 | 1.6%
COc1ccc(S(=O)(=O)Nc2ccc3c(c2)C(=O)N([C@H](C)CO)C[C@H](C)[C@@H](CN(C)C)OCCCC[C@H](C)O3)cc1 | -0.42%
CCOc1cc(C2C(C(=O)OC)=CN(C3CCCC3)C=C2C(=O)OC)cc(Br)c1O | 62.6% (active)
O=C1COc2ccc(C(=O)COC(=O)c3cccnc3Cl)cc2N1 | -1.31%
CCc1ccccc1OCC(=O)Nc1ccc2c(c1)OCCO2 | -0.52%
O=C(COC(=O)c1cccc(Br)c1)Nc1cccc2c1C(=O)c1ccccc1C2=O | 12% (active)
Cc1[nH]c2ccccc2c1CC(=O)Nc1ccc(Nc2cccnc2)c(-c2cccc(Cl)c2)c1 | 0.12%
CC(C)OCCCNC(=O)c1cc(Sc2ccc(F)cc2)nc2ccccc12 | 17.2% (active)
O=C(N[C@H](Cc1ccccc1)C(=O)N1CCCN(Cc2cccs2)CC1)[C@H]1O[C@@H](n2ccc(=O)[nH]c2=O)[C@H](O)[C@@H]1O | -1.49%
FC(F)(F)c1nc(-c2ccccc2)ncc1-c1nnnn1-c1ccccc1 | -0.69%
C=CCN1C(=O)N(Cc2ccccc2)c2ccccc2S1(=O)=O | -0.26%
Cc1cc(Br)cn2c(Cc3ccccc3C(F)(F)F)c(-c3ccc(C#N)cc3)nc12 | 0.29%
Cc1cc2c(nc1C)CCCN2C | -1.95%
COc1ccc(-n2nc3c(c2NC(=O)c2ccc(N4C(=O)CCC4=O)cc2)CSC3)cc1 | 0.18%
COc1ccc(CCNC(=O)COC(=O)c2cnc(Cl)c(Cl)c2)cc1 | -0.95%

Compound | inhibition
Cc1nn(C)cc1CNC(=O)Nc1ccc(Cl)cc1 | -1.07%
Cc1cc(NCCc2c[nH]c3ccccc23)ccc1Oc1cccnc1 | 0.39%
CSc1nnc(SCc2nc3sc(C(=O)O)c(C)c3c(=O)[nH]2)s1 | -1.42%
COc1ccc2ccccc2c1CNc1nnnn1C | 0.54%
COC(=O)c1ccc(NC(=S)NN2CCOCC2)cc1 | -2.64%
O=C1COc2ccc(C(=O)COC(=O)c3ccccc3Cl)cc2N1 | 28.2% (active)
CCC(C)C(=O)Nc1cc([N+](=O)[O-])ccc1Cl (stereo unspecified) | -4.15%
COc1ccc(CNC(=O)c2cc(C(=O)C3CC3)c[nH]2)cc1 | -0.91%
CCc1c(-c2ccccc2)nc(N)c(C#N)c1-c1cccs1 | -2.39%
COc1ccccc1-c1ccc([C@@H]2C[C@H]3[C@H](CON3C)CN2S(=O)(=O)c2cc(Cl)cc(Cl)c2)cc1 | -0.23%
CC(=O)Nc1ccc(C(=O)CSc2nc3ccc(C)cc3[nH]2)cc1 | -0.81%
CCOC(=O)c1c(C)[nH]c(C(=O)COc2ccc3c(c2)OCO3)c1C | 3.13%
Cc1c(-c2ccccc2)nc(N)c(C#N)c1-c1cccs1 | 12.2% (active)
CCCCNC(=O)CSc1nc2n[nH]c(C)c2c(=N)n1-c1cccc(Cl)c1C | 20.8% (active)
C#CCN([C@@H](C)C(=O)OCC)S(=O)(=O)c1ccc(Br)cc1F | -1.25%
NC(=O)c1ncn([C@@H]2O[C@H](C(=O)O)[C@@H](O)[C@H]2O)n1 | -0.47%
CC(=O)C1=C(C)N(Cc2ccc(Cl)cc2)C(=S)NC1c1ccc(F)cc1 (stereo unspecified) | -2.38%
Cc1ccc2nc(-c3ccc(CN4CCC(n5cc(-c6ccccc6)[nH]c5=O)CC4)cc3)c(-c3ccccc3)nc2c1 | -0.32%
CCOc1cc(NC(=O)c2ccccc2C(=O)O)c(OCC)cc1NC(=O)c1ccccc1F | -7.45%
COC(=O)C(C(=O)OC)c1ccccc1NS(=O)(=O)c1cccc2ccccc12 | 0.18%
CC(C)[C@@H](C)/C=C/[C@@H](C)[C@H]1CC[C@@H]2[C@]1(C)CCC1[C@]23C=C[C@]2(C[C@@H](O)CC[C@]12C)N(c1ccc([N+](=O)[O-])cn1)O3 (stereo partly specified) | -1.14%

Compound | inhibition
N#C/C=C1\Sc2ccccc2C(=O)N1CC(=O)N1CCN(S(=O)(=O)c2ccccc2)CC1 | 16.5% (active)
COc1ccc(NC(=O)CC(NC(C)c2ccccc2)C(=O)O)cc1 (stereo unspecified) | -1.77%
Nc1nc2c(Br)ccc(Br)c2cc1C(=O)NCCc1ccccc1 | 3.73%
COc1cccc(CNC(=O)[C@H]2CCCN2C(=O)[C@H]2CCCN2C(=O)C2CCCCC2)c1 | 1.65%
CCCCCCCCN1C(=O)[C@@H](CC(=O)NCc2ccc(C)o2)C[C@@]2(C(=O)OC)C1=C[C@H](C(C)(C)C)O[C@@H]2C | 0.05%
O=C1C(=O)N(CCN2CCOCC2)C(c2ccccn2)/C1=C(/O)c1ccc(Cl)cc1 (stereo unspecified) | 0.67%
O=C(C1=C(O)C(=O)N(Cc2ccccc2)C1c1ccco1)c1ccco1 (stereo unspecified) | 17.9% (active)
CCc1ccc(C2=CC(=O)CC(C)(C)C2=O)cc1 | -0.98%
O=C(COC(=O)c1ccccc1Cl)NC1CCCCCCC1 | -1.4%
O=S1(=O)c2c(cccc2N2CCCCC2)O[C@H](COCc2ccccc2)CN1C1CC1 | -1.69%
CC1(C)Cc2ccccc2/C(=C/C(=O)c2ccccc2)N1 | 0.12%
Cc1nc(-c2ccccc2)sc1-c1nc(-c2ccccc2)ncc1S(=O)(=O)c1ccccc1 | 10.9% (active)
CC1(C)OC(=O)C2=C(CC(CCc3ccccc3)OC2c2ccc(Cl)cc2)O1 (stereo unspecified) | 1.11%
CCCn1c(N)c(C(=O)CSc2nc3ccccc3c(=O)n2-c2ccc(OC)cc2)c(=O)[nH]c1=O | -1.09%
CC1CCN(C(=O)c2ncn3c2C(=O)N[C@@H](C)C3)CC1 | -0.93%
CCOc1ccc2nc(N3CCCN(C(=O)Nc4ccccc4C)CC3)c(C#N)cc2c1 | 1.36%
O=C(C1=C(O)C(=O)N(Cc2ccccc2)C1c1cccnc1)c1ccco1 (stereo unspecified) | 7.52%
O=C(NN=Cc1ccco1)C(=O)Nc1ccc(Cl)c([N+](=O)[O-])c1 | -2.26%
